# Rows were chosen to be rich in hits. Some 3.2% of all compounds tested hit in one or more screens of this group.
# pS6 MEF inh – mTORC1 pathway inhibition measured by phospho-rpS6; Potency, µM (highest dose often 38.3 µM), usual class: inhibitors; 44,000 tested, 0.78% active; Tsc2-/- p53-/- MEF, phospho-rpS6 immunofluorescence/PI, 24 h; AID 493208; note: nearly all actives have a fitted effect of over 50% in size
#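 Plate MEFs (Tsc2-/-, p53-/-, empty vector) in DMEM/10% FBS; after 24 h add compound, incubate 24 h at 37 degree Celsius; fix in PFA/TX-100, block, stain phospho-rpS6 and 10 uM PI; scan at 488 nm; report % positive cells.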
# p53null 39C kill – p53 null cell cytotoxicity, nonpermissive temperature. 55,000 tested, 0.97% active. H1299 p53-null (neo) cells, 39C, ATPlite viability, 24 h. AID 904. Potency, µM (doses to about 46.1 µM), usual class: cytotoxic; note: nearly all actives have a fitted effect of over 50% in size
#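 Cells seeded at 600/well, 37C overnight. Compound added (up to 46 uM), plates shifted to 39C for 24 hr. ATPlite added, luminescence read after 20 min at room temperature.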
# PMP22 txn prim – modulates PMP22 transcription in S16 Schwann cells | Potency, µM (series often up to 57.5 µM), actives largely listed as inhibitors | AID 1508649 | 43,000 tested, 2% active | S16 Pmp22-F2sN Schwann cells, FLuc/NLuc coincidence luminescence, 24 h; active = clear falling dose curves in both reporters; inconclusive = both reporters move, but less clearly or upward; inactive = either reporter flat; the % is the NLuc reporter signal
#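 Luminescent read-out of sequential FLuc and NLuc signals from a reporter embedded in the Pmp22 3' UTR of S16 Schwann cells, taken after 24 h compound exposure at 37C; compounds reducing both signals score as inhibitors of expression.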
# S16 F2sN tox – cytotoxicity in S16 Pmp22-F2sN Schwann cells; S16 Pmp22-F2sN Schwann cells (luciferase reporters placed in the Pmp22 gene) viability, CellTiter-Glo, 24 h; Potency, µM (titrated, usually from 57.5 µM), actives largely listed as cytotoxic; 43,000 tested, 0.48% active; AID 1508642; note: nearly all actives have a fitted effect of over 65% in size
#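 Seed 500-1,000 S16 Pmp22-F2sN cells per well in phenol-red-free DMEM with 10% heat-inactivated FBS; pin-add 23 nL compound; incubate 24 h at 37C; add CellTiter-Glo, wait 15 min protected from light; read luminescence.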
# p53null 32C kill – p53 null cell cytotoxicity, permissive temperature. H1299-neo p53 null cells, ATP luminescence, 24 h, 32C. Potency, µM (series often up to 46.1 µM), actives largely listed as cytotoxic. 55,000 tested, 0.62% active. AID 903; note: nearly all actives have a fitted effect of over 55% in size
#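 Cells lacking p53 (H1299-neo) are plated at 600 per well and allowed to settle overnight at 37C. Test compounds (up to 46 uM) are added and held 24 hours at 32C, then ATP is quantified by luminescence.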
# NLuc sat counter – NanoLuc enzyme inhibition artifact for PMP22 screen; shares compounds with PMP22 txn prim; Secreted NLuc enzyme (filtered S16 cell medium), Nano-Glo luminescence; Potency, µM (titrated, usually from 57.5 µM), actives largely listed as inhibitors; 690 tested, 4% active
# NLuc Km counter – inhibits NanoLuc under Km conditions, PMP22 counter-screen; shares compounds with PMP22 txn prim; secreted NLuc enzyme, coelenterazine luminescence, Km conditions; Potency, µM (top dose mostly 57.5 µM), usual class: inhibitors; 690 tested, 5% active
# FLuc counter – inhibits firefly luciferase, PMP22 counter-screen. shares compounds with PMP22 txn prim. Potency, µM (doses to about 57.5 µM), most hits filed as inhibitors. AID 1508640. 690 tested, under 10 active. purified P. pyralis FLuc, luminescence, 10 min
# Target sequence (P08659 whole entry, looked up): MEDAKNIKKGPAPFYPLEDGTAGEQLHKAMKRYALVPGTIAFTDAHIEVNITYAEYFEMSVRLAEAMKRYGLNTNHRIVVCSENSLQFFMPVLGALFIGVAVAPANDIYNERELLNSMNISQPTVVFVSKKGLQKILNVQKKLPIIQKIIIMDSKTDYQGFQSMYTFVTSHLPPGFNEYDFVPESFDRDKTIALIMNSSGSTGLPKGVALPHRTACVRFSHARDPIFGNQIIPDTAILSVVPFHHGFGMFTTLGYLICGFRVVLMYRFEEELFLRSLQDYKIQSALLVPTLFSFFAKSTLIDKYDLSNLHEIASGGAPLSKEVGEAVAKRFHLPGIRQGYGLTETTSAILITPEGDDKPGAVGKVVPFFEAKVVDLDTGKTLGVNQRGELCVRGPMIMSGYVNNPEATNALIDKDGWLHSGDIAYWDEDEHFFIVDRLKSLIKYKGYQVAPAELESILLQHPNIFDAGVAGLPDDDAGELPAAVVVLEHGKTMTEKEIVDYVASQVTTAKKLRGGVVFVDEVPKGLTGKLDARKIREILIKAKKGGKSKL
# S16 viab conf – S16 Schwann cell cytotoxicity, confirmatory; shares compounds with PMP22 txn prim; S16 Schwann cells viability, CellTiter-Glo ATP luminescence, 24 h; Potency, µM (top dose mostly 57.5 µM), most hits filed as cytotoxic; 690 tested, 7% active; AID 1508641
# PMP22 txn conf – PMP22 transcription modulation, confirmatory. shares compounds with PMP22 txn prim. S16 Schwann cells Pmp22-F2sN, dual luciferase, 24 h. Potency, µM (titrated, usually from 57.5 µM), hits mostly inhibitors. 690 tested, 22% active; active = clear falling dose curves in both reporters; inconclusive = both reporters move, but less clearly or upward; inactive = either reporter flat; the % is the FLuc reporter signal
# PMP22 prot conf – rat PMP22 protein level modulation, confirmatory; shares compounds with PMP22 txn prim; S16 Schwann cells Pmp22-HiBiT, luminescence, 48 h; 95 tested, under 10 active; Potency, µM (titrated, usually from 27.9 µM), hits mostly inhibitors
# Target sequence (P25094 whole entry, looked up): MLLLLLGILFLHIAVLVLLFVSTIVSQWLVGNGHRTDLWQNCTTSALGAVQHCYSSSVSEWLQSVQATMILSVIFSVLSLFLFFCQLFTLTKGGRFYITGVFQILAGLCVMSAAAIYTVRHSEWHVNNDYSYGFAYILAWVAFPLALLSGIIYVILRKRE
# A number is an active result; . = inactive; ? = inconclusive; / = not tested or not shown; [ ] = another dose, or the depositor's remark. Unless noted, calls come from the whole dose curve; as a rule, active = well fitted curve in the direction sought with a large enough effect; inconclusive = small, poorly fitted or top-dose-only effect, or another doubt; inactive = no such curve, though single readings can be large; an effect the other way counts as inactive or inconclusive.
SMILES,pS6 MEF inh,p53null 39C kill,PMP22 txn prim,S16 F2sN tox,p53null 32C kill,NLuc sat counter,NLuc Km counter,FLuc counter,S16 viab conf,PMP22 txn conf,others
CCN(CC)c1ccc(NC(=O)C2COc3ccc(OC)cc3C2)c(C)c1 (stereo unspecified),.,?,11.7µM,?,.,.,.,.,?,14.5µM,PMP22 prot conf=?
COC(=O)c1c(-c2ccc(Cl)cc2)noc1N1CCN(c2ccccc2F)CC1,.,.,.,.,.,/,/,/,/,/,
NS(=O)(=O)c1ccc(CCNC(=O)c2ccc3nc(Cc4ccccc4)oc3c2)cc1,.,.,.,.,.,/,/,/,/,/,
O=C(Nc1ccc(Cl)cc1)c1cnn2c1NC(c1ccccc1)=CC2c1ccccc1 (stereo unspecified),.,?,14µM,?,.,?,?,.,.,?,
CC(C)Cn1c(=O)c2ccccc2n2c(CCC(=O)N3CCN(c4ccccc4)CC3)nnc12,.,.,.,.,.,/,/,/,/,/,
Cc1ccccc1NC(=O)c1ccc(Cl)c(S(=O)(=O)N2CCCCCC2)c1,.,?,.,?,.,/,/,/,/,/,
CCOc1ccc(C(=O)c2cnc3ccc(Cl)cc3c2S(=O)(=O)c2ccc(C)cc2)cc1,.,.,14µM,.,.,.,.,.,.,19µM,PMP22 prot conf=.
CCN(CC)c1ccc(C2C(C(N)=O)=C(C)Nc3nc(SCc4ccccc4Cl)nn32)cc1 (stereo unspecified),.,.,?,.,.,/,/,/,/,/,
COC(=O)c1ccc(CSc2nc3c([nH]c4ccccc43)c(=O)n2-c2cccc(OC)c2)o1,.,.,.,.,.,/,/,/,/,/,
COc1cc(NS(=O)(=O)c2cc(Br)cc3c2N(C(=O)C2CC2)CC3)cc(OC)c1,?,?,3.57µM,.,7.94µM,13.7µM,?,.,?,18.3µM,
Cn1c(=O)oc2cc(S(=O)(=O)N3CCC(C(=O)N4CCN(c5cccc(Cl)c5)CC4)CC3)ccc21,.,.,?,?,.,/,/,/,/,/,
COc1ccc(N(C(=O)Cn2nnc3ccccc32)C(C(=O)NCc2ccccc2)c2ccc(F)cc2)cc1 (stereo unspecified),.,.,.,.,.,/,/,/,/,/,
CCOC(=O)c1ccc(N2C(=O)c3n[nH]c(-c4ccco4)c3C2c2ccc(O)c(OC)c2)cc1 (stereo unspecified),?,?,11.3µM,.,.,?,?,.,.,19.3µM,
Cc1ccc(Cn2c(CN3CCC(C(=O)NCCc4ccccc4)CC3)cc3ccccc32)cc1,?,.,?,?,.,/,/,/,/,/,
COc1ccc(-c2noc(CSc3nnc(-c4ccncc4)n3-c3ccc(C)cc3)n2)cc1,.,.,8.91µM,.,.,?,?,.,.,3.69µM,PMP22 prot conf=?
CCN1CCN(c2ccc(NS(=O)(=O)c3c(C)nc4sccn4c3=O)cc2Cl)CC1,.,.,8.91µM,.,.,.,.,.,?,.,
COc1ccc(-n2ccn3c(CC(C)(C)CC(=O)O)nnc3c2=O)cc1,.,.,.,.,.,/,/,/,/,/,
Cc1cc(C)c(Nc2ncnc3c2cnn3C)c(C)c1,?,.,?,?,.,.,.,.,.,.,
CC(C)c1ccccc1NC(=O)Cn1cnc2c1c(=O)n(C)c(=O)n2C,.,.,/,/,.,/,/,/,/,/,
Cc1ccc(C)c(NC(=O)Cn2c(=O)n(Cc3ccc4c(c3)OCO4)c(=O)c3ccc(C(=O)NC4CCCCC4)cc32)c1,.,.,4.01µM,.,.,.,.,.,.,18.3µM,PMP22 prot conf=.
CCc1ccc(NC(=O)C2CCC(CNS(=O)(=O)c3ccc4c(c3)CC(C)N4C(C)=O)CC2)cc1 (stereo unspecified),?,.,.,.,.,/,/,/,/,/,
Cc1cccc(N2CCN(c3ccc(C(=O)O)cc3NC(=O)c3cccc(Cl)c3)CC2C)c1 (stereo unspecified),.,.,?,.,.,/,/,/,/,/,
CCOc1ccccc1NC(=O)c1c(NC(=O)COc2ccccc2)sc2c1CCCCC2,.,.,12.7µM,.,.,.,.,.,.,.,
CC(=O)Nc1cccc(-c2nnc(SCC(=O)c3cc([N+](=O)[O-])ccc3Br)o2)c1,?,?,12.1µM,?,.,10.9µM,12.2µM,?,.,17.2µM,
COCCNC(=O)c1cccc(Nc2nc3ccccc3n3nnnc23)c1,.,.,10.6µM,.,.,.,?,.,.,.,
SMILES,pS6 MEF inh,p53null 39C kill,PMP22 txn prim,S16 F2sN tox,p53null 32C kill,NLuc sat counter,NLuc Km counter,FLuc counter,S16 viab conf,PMP22 txn conf,others
Cc1ccc(NC(=O)Cn2c(=O)n(Cc3ccc4c(c3)OCO4)c(=O)c3ccc(C(=O)NC4CCCCC4)cc32)c(C)c1,.,.,8.43µM,.,.,.,.,.,.,?,
CCN(c1ccccc1)C(CNS(=O)(=O)c1ccccc1)c1ccccc1 (stereo unspecified),.,?,?,.,.,/,/,/,/,/,
CCc1ccc(S(=O)(=O)c2cn(Cc3ccccc3F)c3cc(OC)c(OC)cc3c2=O)cc1,.,.,14.2µM,.,.,.,.,.,.,.,
CC(=O)c1cccc(Nc2nc(-c3ccccc3Cl)nc3ccccc23)c1,.,?,11µM,.,.,5.4µM,0.86µM,.,.,.,
COc1cccc(-c2nc3c(c(SCc4ccccc4)n2)Cc2c(CO)cnc(C)c2O3)c1,.,.,?,.,.,/,/,/,/,/,
CCOc1ccc(C2C=C(c3cccc(OC)c3)Nc3nnnn32)cc1 (stereo unspecified),.,?,.,.,.,/,/,/,/,/,
Cc1c(Cl)cccc1Nc1sc(C(=O)c2ccccc2)c(N)c1S(=O)(=O)c1ccccc1,.,.,.,.,.,/,/,/,/,/,
Cc1nn(CC(=O)Nc2ccc(OC(F)(F)F)cc2)c(=O)c2c(C)n(-c3ccc(Cl)cc3)nc12,.,.,.,.,.,/,/,/,/,/,

# Source: PubChem BioAssay
